Assay results: PubChem BioAssay;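 active = inhibition over a set limit, the all-compound mean plus 3 SD, in both replicate runs; inconclusive = over that limit in just one replicate run; inactive = at or under that limit in both runs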

experiment: RAM pathway blockade in budding yeast – dse1pr::URA3 reporter, 5-FOA selection, pilot screen (AID 869);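 note: 0% = DMSO wells with no growth and 100% = 10 µM 1-NA-PP1 with full growth; RAM network block rescues cells from 5-FOA so hits raise OD615 growth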; settings: S. cerevisiae dse1pr::URA3 5-FOA growth, OD615, 2 d; at 10 µM; hits give high values; strain carries analog-sensitive mutant Cbk1 kinase

inhibition, inactive:
CC1NC(=O)NC1CCCCC(=O)O (stereo not drawn) 3.06%, CCc1ccc(NC(=O)C2CC=CCC2C(=O)O)cc1 (stereo not drawn) -0.5%, CCN(CCCNC(=O)Cn1cc2c(n1)CCCC2)c1cccc(C)c1 0.48%, O=C(NC1CCCCCCC1)C1CCC(CNc2c(N3CCCC3)c(=O)c2=O)CC1 (stereo not drawn) 0.85%, CNC(=O)CN1C(=O)c2ccccc2S1(=O)=O 2.51%, O=C(O)CCC(C(=O)O)n1c(O)c(C2=c3ccccc3=NC2=O)sc1=S (stereo not drawn) 2.23%, CCOc1ccccc1NC(=O)C1CCN(S(=O)(=O)c2ccc(OC)c(OC)c2)CC1 0.085%, Cc1cc(C)c(S(=O)(=O)Nc2nnc(C)s2)c(C)c1 0.87%, Cc1ccc(C(c2sc3nc(C)nn3c2O)N2CCN(CCO)CC2)cc1 (stereo not drawn) 1.54%, CCN(CC)C(=O)c1sc(NC(=O)c2ccoc2C)c(C(=O)OC)c1C 1.33%, Cc1oc2c(c1C(=O)NC(Cc1c[nH]c3ccccc13)C(=O)O)CCCC2 (stereo not drawn) 1.37%, COc1cccc(C2NC(=O)NC(O)(C(F)(F)F)C2C(=O)c2cccnc2)c1OC (stereo not drawn) 1.14%, Cc1noc(C)c1S(=O)(=O)N(CC(=O)Nc1ccc2c(c1)OCO2)c1ccc(C(C)C)cc1 2.64%, COc1ccc(C2CC(=O)N3CN(c4ccc(C)c(Cl)c4)CSC3=C2C#N)cc1 (stereo not drawn) 0.91%, O=C(Cc1cccs1)N1CCN(c2ccccn2)CC1 0.735%, O=C(O)CC1C(=O)NCCN1CCCc1ccccc1 (stereo not drawn) 0.455%, CCCCN(CC)CCNC(=O)Cn1cnc2sc(C)c(S(=O)(=O)N3CCOCC3)c2c1=O 2.3%, CC1(C)C(C#N)=C(N)OC2=C1C(=O)CCC2 2.41%, CCc1nnc(NC(=O)c2ccc(S(=O)(=O)N3CCOCC3)cc2)s1 1.92%, Cc1ccnc(N2C(=O)c3ccccc3C2Nc2ccccc2Cl)c1 (stereo not drawn) 1.49%, CCCCOC(=O)Nc1ccc(S(=O)(=O)Nc2cc(C)nc(C)n2)cc1 1%, O=C1Nc2cc(Cl)cnc2N2CCCC12 (stereo not drawn) 0.905%, CCn1c(-c2ccccc2O)n[nH]c1=S -0.54%
